Shown are actives, neighbours in structure and some others; about 5.7% of the full set was active somewhere.
MPTP block: mitochondrial permeability transition pore inhibitors, primary screen, biochemical, isolated mouse mitochondria, absorbance. Ca2+ swelling absorbance, 30 min. 1.4% of 360,000 active. AID 602449, 2012. inhibition, % at 10 µM;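 active = inhibition of 50% or more, scaled per plate between neutral and stimulator controls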
Myeloid diff MLP: induction of myeloid progenitor differentiation, primary screen, cell-based, flow cytometry, MLPCN library; ER-HoxA9 myeloid progenitors, lysozyme-GFP differentiation; calls only at 10 µM; 1% of 360,000 active;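 active = normalized GFP-positive differentiation at or above the plate's own cutoff, the solvent-only control mean plus 3 SD; inconclusive = no clear call, values can overlap the other calls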;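 note: cells exposed to compound for four days before flow analysis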
rCAG RNA binder: binders of r(CAG) RNA repeats, primary screen, biochemical, fluorescence. r(CAG) RNA repeat, TO-PRO-1 dye displacement fluorescence. inhibition, % at 3 µM. 1.3% of 370,000 active;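 active = inhibition above the plate cutoff, the mean of all test compounds on that plate plus 3 SD, cut at about 35% in these data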;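 note: higher means more dye released from RNA so lower well fluorescence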
FAS TE block: FAS thioesterase domain inhibitors, primary screen, biochemical, fluorescence intensity, uHTS. AID 602261, 2012. Fatty acid synthase (Homo sapiens), P49327. inhibition, % at 15 µM. 0.67% of 360,000 active. recombinant FAS-TE, OMFH fluorogenic substrate, fluorescence endpoint;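 active = compounds whose normalised, plate-corrected inhibition of enzyme fluorescence in the single-dose primary screen is 50% or more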
GRIN3A LBD mod: binders of NR3A ligand-binding domain, primary screen, biophysical, differential scanning fluorimetry, uHTS; Glutamate receptor ionotropic, NMDA 3A (GRIN3A) ligand-binding domain; NR3A LBD differential scanning fluorimetry, Tm shift; 0% = protein alone, 100% = glycine-bound protein; Tm shift relative to glycine control, % at 25 µM; 2.5% of 340,000 active;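 active = melting temperature shift of at least 10% of the positive control shift, at one fixed dose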
Numbers stand for hits; ! = not confirmed by another sample.

What do the screens show for `COC(=O)[C@]12C[C@H](CC(=O)N3CCN(C(=O)C4CC4)CC3)C(=O)N(Cc3ccc(Cl)cc3Cl)C1=C[C@H](C(C)C)O[C@@H]2C1CC1`?
rCAG RNA binder: inactive

Results for NNC(=O)c1[nH]c2ccc(Br)cc2c1-c1ccccc1 ?
MPTP block: inactive; Myeloid diff MLP: active; rCAG RNA binder: inactive; FAS TE block: inactive; GRIN3A LBD mod: inactive

Results for O=C(CCc1nnc2ccc(NCc3ccco3)nn12)N1CCCCC1 ?
MPTP block: inactive; Myeloid diff MLP: active; rCAG RNA binder: inactive; FAS TE block: inactive; GRIN3A LBD mod: inactive

How did Cc1ccc2oc(-c3ccc(NC(=O)c4ccncc4)cc3O)nc2c1 do in these assays?
MPTP block: inactive; Myeloid diff MLP: active; rCAG RNA binder: inactive; FAS TE block: inactive; GRIN3A LBD mod: 33

How did Cc1ccc(C(=O)Nc2ccc3ccccc3c2)cc1 do in these assays?
MPTP block: inactive; Myeloid diff MLP: inactive; rCAG RNA binder: inactive; FAS TE block: inactive; GRIN3A LBD mod: 16

How did Nc1ccc(O)cc1C(=O)OCC(=O)c1ccc(C2CCCCC2)cc1 do in these assays?
MPTP block: inactive; Myeloid diff MLP: inactive; rCAG RNA binder: 51; FAS TE block: inactive; GRIN3A LBD mod: inactive

What do the screens show for `Cc1n[nH]c(C)c1N1C(=O)c2cccc3c(N4CCCCCC4)ccc(c23)C1=O`?
MPTP block: inactive; Myeloid diff MLP: active; rCAG RNA binder: inactive; FAS TE block: inactive; GRIN3A LBD mod: inactive

Results for COCCCNC(=O)C[C@H]1C[C@@]2(C(=O)OC)C(=C[C@H](C(C)C)O[C@@H]2C2CC2)N(Cc2cccc3ccccc23)C1=O ?
rCAG RNA binder: inactive

What do the screens show for `C[C@@H]1CN([C@H](C)CO)C(=O)c2c(c3ccccc3n2C)-c2ccccc2CO[C@@H]1CN(C)S(=O)(=O)c1cccs1`?
MPTP block: inactive; Myeloid diff MLP: inactive; rCAG RNA binder: inactive; FAS TE block: inactive

What do the screens show for `O=C(Nc1ccc([N+](=O)[O-])cc1)c1ccccc1F`?
MPTP block: inactive; Myeloid diff MLP: inactive; rCAG RNA binder: inactive; FAS TE block: inactive; GRIN3A LBD mod: inactive

What do the screens show for `O=C(CCCc1c[nH]c2ccccc12)N[C@@H](Cc1c[nH]c2ccccc12)C(=O)O`?
MPTP block: inactive; Myeloid diff MLP: inactive; rCAG RNA binder: inactive; FAS TE block: inactive; GRIN3A LBD mod: inactive

Results for C[C@H]1CN([C@@H](C)CO)C(=O)c2cc(-c3cccc(F)c3)cnc2O[C@H]1CN(C)C(=O)c1cnccn1 ?
MPTP block: inactive; Myeloid diff MLP: inactive; rCAG RNA binder: inactive; FAS TE block: inactive

How did CCOC(=O)c1c(CC(C)C)csc1NC(=O)COC(=O)c1ccc(O)cc1 do in these assays?
MPTP block: inactive; Myeloid diff MLP: inactive; rCAG RNA binder: inactive; FAS TE block: inactive; GRIN3A LBD mod: 25

Results for Cc1ccc2nc(N3CC(=O)Nc4ccccc43)nc(-c3ccccc3)c2c1 ?
MPTP block: inactive; Myeloid diff MLP: active; rCAG RNA binder: inactive; FAS TE block: inactive; GRIN3A LBD mod: inactive

How did Cc1cccc(NC(=O)COc2cccc3c2CCN(Cc2ccccc2)C3=O)c1C do in these assays?
MPTP block: inactive; Myeloid diff MLP: active; rCAG RNA binder: inactive; FAS TE block: inactive; GRIN3A LBD mod: inactive

Results for COC(=O)c1c(NC(=O)COC(=O)c2ccc(O)cc2)sc2c1CCCCC2 ?
MPTP block: inactive; Myeloid diff MLP: inactive; rCAG RNA binder: inactive; FAS TE block: inactive; GRIN3A LBD mod: 18

What do the screens show for `CCCN(CCC)CC(O)Cn1cc(/C=C/C(=O)c2ccccc2)c2ccccc21` (stereo not given)?
MPTP block: inactive; Myeloid diff MLP: inactive; rCAG RNA binder: inactive; FAS TE block: inactive; GRIN3A LBD mod: inactive

How did COC(=O)[C@]12C[C@H](CC(=O)N3CCC(c4ccccc4)CC3)C(=O)N(Cc3ccc(Cl)cc3Cl)C1=C[C@H](COCc1ccccc1)O[C@@H]2C do in these assays?
rCAG RNA binder: inactive

How did CCOC(=O)[C@@H]1CSCCS(=O)(=O)N1C(=O)[C@H](CC(C)C)NC(=O)OC(C)(C)C do in these assays?
rCAG RNA binder: inactive

Results for CCOC(=O)CCSc1nc(C)cc(C(F)(F)F)c1C#N ?
MPTP block: inactive; Myeloid diff MLP: active; rCAG RNA binder: inactive; FAS TE block: inactive; GRIN3A LBD mod: inactive

What do the screens show for `O=C1c2ccccc2C(=O)c2c1ccc(C(=O)N1CCCCC1)c2NCCO`?
MPTP block: inactive; Myeloid diff MLP: inactive; rCAG RNA binder: inactive; FAS TE block: inactive; GRIN3A LBD mod: 12

How did Cc1cccc(S(=O)(=O)Nc2cccc3c2C(=O)c2ccccc2-3)c1 do in these assays?
MPTP block: inactive; Myeloid diff MLP: inactive; rCAG RNA binder: inactive; FAS TE block: inactive; GRIN3A LBD mod: inactive

What do the screens show for `Cc1ccc(C(=O)NC(=S)Nc2cccc3nsnc23)cc1`?
MPTP block: inactive; Myeloid diff MLP: inactive; rCAG RNA binder: inactive; FAS TE block: inactive; GRIN3A LBD mod: inactive

How did O=C(Nc1ccccc1Br)C1CCCN1S(=O)(=O)c1cccc2nsnc12 (stereo not given) do in these assays?
MPTP block: inactive; Myeloid diff MLP: inactive; rCAG RNA binder: inactive; FAS TE block: inactive; GRIN3A LBD mod: inactive

How did Oc1ccc(Nc2ncnc3c2oc2ccccc23)cc1 do in these assays?
MPTP block: inactive; Myeloid diff MLP: inactive; rCAG RNA binder: inactive; FAS TE block: inactive; GRIN3A LBD mod: 16

How did Oc1ccc2ccccc2c1CNc1ccc(Br)cn1 do in these assays?
MPTP block: inactive; Myeloid diff MLP: inactive; rCAG RNA binder: inactive; FAS TE block: inactive; GRIN3A LBD mod: 25

Results for COC(=O)C1=C(C)N(Cc2cccc(C(F)(F)F)c2)C(=NCC2CC2)NC1c1cccc(Cl)c1 (stereo not given) ?
rCAG RNA binder: inactive

How did CC(=O)C1(C(=O)NC2CCCC2)CC(c2ccccc2C(F)(F)F)=NO1 (stereo not given) do in these assays?
rCAG RNA binder: inactive

How did Nc1ccccc1Nc1cc(-c2ccccc2)[nH]n1 do in these assays?
MPTP block: inactive; Myeloid diff MLP: active; rCAG RNA binder: inactive; FAS TE block: inactive; GRIN3A LBD mod: inactive

How did C[C@@H]1CN(c2ccc(N3CCN(C(=O)OC(C)(C)C)C[C@@H]3C)cc2C#N)CCN1Cc1ccccc1 do in these assays?
rCAG RNA binder: inactive

Results for CCCCOCCCNC(=O)C[C@H]1C[C@@]2(C(=O)OC)C(=C[C@H](C(C)C)O[C@@H]2C2CC2)N(Cc2ccco2)C1=O ?
rCAG RNA binder: inactive

What do the screens show for `NS(=O)(=O)c1ccc(CNC(=O)c2ccc(S(=O)(=O)NCc3ccco3)cc2)cc1`?
MPTP block: inactive; Myeloid diff MLP: inactive; rCAG RNA binder: inactive; FAS TE block: inactive; GRIN3A LBD mod: inactive

Results for Cc1cccc(NC(=O)CS(=O)(=O)c2cn(C)c3ccccc23)c1C ?
MPTP block: inactive; Myeloid diff MLP: active; rCAG RNA binder: inactive; FAS TE block: inactive; GRIN3A LBD mod: inactive

How did O=S(=O)(c1ccc2ccccc2c1)N1CCN(C(=S)Nc2ccc(F)c(Cl)c2)CC1 do in these assays?
MPTP block: inactive; Myeloid diff MLP: inactive; rCAG RNA binder: inactive; FAS TE block: inactive; GRIN3A LBD mod: 19

Results for O=C(NN=Cc1ccc2c(c1)OCO2)NN=Cc1ccc2c(c1)OCO2 ?
MPTP block: inactive; Myeloid diff MLP: inactive; rCAG RNA binder: inactive; FAS TE block: inactive; GRIN3A LBD mod: 26
